Molecules are shown by their SMILES. The source made the active and inactive calls. How the source made its calls: active means hit-call score of the fitted dose curve at least 0.9, where 1 is the maximum; inactive means score below 0.9.

Usually AC50 stands for the midpoint of the concentration-response curve, whichever way the signal moves.

Holding throughout (settings): mRNA level, 48 h; actives raise or lower the signal
Read-out in test [1]: Lipoprotein lipase (LPL), LPL (gene 4023)
Kind of test: LTEA_HepaRG_LPL: Life Technologies and Expression Analysis (LTEA) Assay for Lipoprotein lipase (LPL) using HepaRG (AID 2283515). In short, it runs like this:
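Differentiated human HepaRG cells in serum-free induction medium were exposed in duplicate for 48 h to eight half-log concentrations (top 100 uM) in 0.5% DMSO. LPL mRNA was quantified by TaqMan qRT-PCR, normalized to ACTB, GAPDH and POLR2A.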

Read-out in test [2]: MicroRNA 122 (MIR122), gene 406906
In words: LTEA_HepaRG_MIR122: Life Technologies and Expression Analysis (LTEA) Assay for MicroRNA 122 (MIR122) using HepaRG (AID 2283516). Further: the transcript read is the microRNA miR-122. The method in brief: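 HepaRG plated 48 h, switched to serum-free induction medium, then treated in duplicate for 48 h (100 uM top, half-log steps, 0.5% DMSO vehicle). RNA isolated, qRT-PCR performed, concentration-response fitted both directions relative to DMSO.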

Read-out in test [3]: matrix metalloproteinase-10 (MMP10), MMP10 (gene 4319)
In words: LTEA_HepaRG_MMP10: Life Technologies and Expression Analysis (LTEA) Assay for matrix metalloproteinase-10 (MMP10) using HepaRG (AID 2283517). The method in brief: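 HepaRG, collagen I, ~100,000 cells/well; serum-free induction medium; 48 h exposure, duplicate, 8-pt half-log to 100 uM, 0.5% DMSO. Readout: TaqMan qRT-PCR, normalized to ACTB/GAPDH/POLR2A; bidirectional fit vs DMSO.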

Read-out in test [4]: matrix metalloproteinase-3 (MMP3), MMP3 (gene 4314)
Kind of test: LTEA_HepaRG_MMP3: Life Technologies and Expression Analysis (LTEA) Assay for matrix metalloproteinase-3 (MMP3) using HepaRG (AID 2283519). In short, it runs like this: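 Differentiated human HepaRG cells, plated 48 h on collagen I, were exposed in duplicate for 48 h in serum-free induction medium to eight half-log concentrations up to 100 uM in 0.5% DMSO. MMP3 mRNA was quantified by TaqMan qRT-PCR, normalised to ACTB, GAPDH and POLR2A.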

Read-out in test [5]: Paternally Expressed 10 (PEG10), PEG10 (gene 23089)
In words: LTEA_HepaRG_PEG10: Life Technologies and Expression Analysis (LTEA) Assay for Paternally Expressed 10 (PEG10) using HepaRG (AID 2283520). The method in brief:
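HepaRG, 48 h post-plating → serum-free induction medium → 48 h chemical exposure (duplicate, 8-pt, max 100 uM, half-log, 0.5% DMSO) → lysis in RLT → TaqMan qRT-PCR for PEG10, ACTB/GAPDH/POLR2A normalisation.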

Read-out in test [6]: Nuclear factor NF-kappa-B p105 subunit (Homo sapiens) (UniProt P19838)
Kind of test: LTEA_HepaRG_NFKB1: Life Technologies and Expression Analysis (LTEA) Assay for Nuclear Factor Kappa B Subunit 1 (NFKB1) using HepaRG (AID 2283521).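 On outcome: TaqMan qRT-PCR transcript normalised to ACTB GAPDH and POLR2A housekeeping genes.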 In short, it runs like this: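 Differentiated human HepaRG cells were exposed for 48 h in serum-free induction medium to eight concentrations (top 100 uM, half-log steps, 0.5% DMSO), in duplicate. NFKB1 mRNA was measured by TaqMan qRT-PCR, normalized to ACTB/GAPDH/POLR2A, and fitted bidirectionally against DMSO.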

Read-out in test [7]: Protein phosphatase 2A (PPP2R4), PTPA (gene 5524)
Kind of test: LTEA_HepaRG_PPP2R4: Life Technologies and Expression Analysis (LTEA) Assay for Protein phosphatase 2A (PPP2R4) using HepaRG (AID 2283522). In short, it runs like this:
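Readout is PPP2R4 transcript level by microfluidic qRT-PCR after 48 h chemical treatment of human HepaRG liver cells. Concentrations spanned 100 uM downward in half-log steps; gain or loss of signal was fitted relative to DMSO.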

Read-out in test [8]: Phosphatase and tensin (PTEN), PTEN (gene 5728)
Kind of test: LTEA_HepaRG_PTEN: Life Technologies and Expression Analysis (LTEA) Assay for Phosphatase and tensin (PTEN) using HepaRG (AID 2283523). The method in brief: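 Differentiated human HepaRG cells, plated 48 h then switched to serum-free induction medium, were exposed in duplicate for 48 h to eight half-log concentrations up to 100 uM in 0.5% DMSO. PTEN mRNA measured by TaqMan qRT-PCR, normalized to ACTB/GAPDH/POLR2A, bidirectional fit versus DMSO.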

Read-out in test [9]: solute carrier (SLC22A1), SLC22A1 (gene 6580)
Kind of test: LTEA_HepaRG_SLC22A1: Life Technologies and Expression Analysis (LTEA) Assay for solute carrier (SLC22A1) using HepaRG (AID 2283524). The method in brief: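 Human HepaRG cells were plated 48 h, switched to serum-free induction medium, then exposed in duplicate for 48 h to 8-point half-log series from 100 uM in 0.5% DMSO. SLC22A1 mRNA measured by qRT-PCR, normalized to ACTB/GAPDH/POLR2A, fitted bidirectionally versus DMSO.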

Read-out in test [10]: MYC, MYC (gene 4609)
Kind of test: LTEA_HepaRG_MYC: Life Technologies and Expression Analysis (LTEA) Assay for MYC using HepaRG (AID 2283518). The method in brief:
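qRT-PCR read-out of MYC transcript (Fluidigm TaqMan, housekeeping-normalized) after 48 h chemical exposure of HepaRG cells; eight concentrations, top 100 uM, half-log steps. Bidirectional curve fitting against 0.5% DMSO vehicle baseline.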

Sequence of Nuclear factor NF-kappa-B p105 subunit (Homo sapiens) (P19838 whole entry, looked up): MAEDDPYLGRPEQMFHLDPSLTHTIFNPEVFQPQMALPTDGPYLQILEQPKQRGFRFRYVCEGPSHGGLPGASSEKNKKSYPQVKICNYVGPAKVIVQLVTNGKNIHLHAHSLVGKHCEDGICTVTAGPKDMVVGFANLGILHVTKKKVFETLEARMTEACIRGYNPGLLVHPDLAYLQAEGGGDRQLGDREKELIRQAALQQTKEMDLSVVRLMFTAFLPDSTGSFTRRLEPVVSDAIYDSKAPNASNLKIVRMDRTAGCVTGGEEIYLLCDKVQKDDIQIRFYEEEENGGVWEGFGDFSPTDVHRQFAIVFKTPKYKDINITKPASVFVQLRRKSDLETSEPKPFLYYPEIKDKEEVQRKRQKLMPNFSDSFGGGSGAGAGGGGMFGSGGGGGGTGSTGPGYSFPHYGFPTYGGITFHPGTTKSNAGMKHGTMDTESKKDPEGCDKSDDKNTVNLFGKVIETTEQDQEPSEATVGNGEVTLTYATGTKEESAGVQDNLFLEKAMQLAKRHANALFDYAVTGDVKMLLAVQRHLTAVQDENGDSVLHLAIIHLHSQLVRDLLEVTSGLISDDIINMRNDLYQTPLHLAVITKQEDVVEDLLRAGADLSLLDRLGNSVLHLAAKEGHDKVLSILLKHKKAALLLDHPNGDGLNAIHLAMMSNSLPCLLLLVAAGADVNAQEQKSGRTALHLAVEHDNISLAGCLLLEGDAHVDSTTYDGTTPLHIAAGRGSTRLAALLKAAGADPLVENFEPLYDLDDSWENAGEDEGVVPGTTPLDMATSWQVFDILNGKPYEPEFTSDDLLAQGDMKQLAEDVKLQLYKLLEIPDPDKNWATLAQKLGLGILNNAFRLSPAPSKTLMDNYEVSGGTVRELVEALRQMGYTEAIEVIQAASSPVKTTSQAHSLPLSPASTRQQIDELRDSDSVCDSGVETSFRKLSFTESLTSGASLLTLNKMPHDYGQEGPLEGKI

As for `CC(C)(C)CC(C)(C)c1ccc(O)c(-n2nc3ccccc3n2)c1`, the result in test [1], in test [2], in test [3], in [4], in test [5] and in [6] was inactive. Further, the compound was classed as inactive in [7] and in [8]. The AC50 in [9] is 74.5 µM (active).
`CCCCOCCO`: the call in test [1], in [2], in [3], in [10], in test [4] and in [5] was inactive. Besides, the compound was classed as inactive in test [6], in [7], in [8] and in test [9].
Consider `O=C(OCCOCCOC(=O)c1ccccc1)c1ccccc1`, for which the compound was called inactive in test [1], in test [2], in [3], in test [10], in test [4] and in [5]. Besides, the outcome in test [6], in test [7], in [8] and in test [9] was inactive.
Turning to `Cc1cc(C)c(O)c(C)c1`, the compound was classed as inactive in [1], in [2], in [3], in test [10], in test [4] and in test [5]. For the same compound, the outcome in [7], in test [8] and in test [9] was inactive.
Consider `CC[C@H](C)[C@@H](C(=O)O)n1sc2ccccc2c1=O`, for which the compound was called inactive in test [1], in [2], in [3], in [10], in test [4] and in test [5]. Further, the compound was called inactive in [7], in [8] and in test [9].
As for `COc1ccc([N+](=O)[O-])cc1N`, the result in [1], in [2], in test [3], in test [10], in [4] and in test [5] was inactive. Besides, the compound was classed as inactive in test [6], in test [7], in test [8] and in [9].
Regarding `CN1CCN(c2ccccc2/C=C2\SCCN(c3ccc(Cl)c(Cl)c3)C2=O)CC1`, the AC50 in [1] is 84.9 µM (active); in [2] it was 94.1 µM (active); in [3], 93.9 µM (active); in test [4] it was 87.1 µM (active); in [5], 14 µM (active); in [9], 93.8 µM (active). The compound was classed as inactive in test [10], in [6], in test [7] and in test [8].
As for `OC1CCC(C2CCCCC2)CC1` (stereo not drawn), the compound was classed as inactive in test [1], in test [2], in [3], in test [10], in [4] and in test [5]. For the same compound, the result in test [7], in [8] and in [9] was inactive.
Turning to `CC1=C(/C=C/C(C)=C/C=C/C(C)=C/C(=O)O)C(C)(C)CCC1`, the call in test [1], in [2], in [3], in test [6], in [7] and in test [8] was inactive. Also, the results for the AC50 in test [4], in [5] and in test [9] were 18 µM (active), 9 µM (active) and 22.9 µM (active), respectively.
As to `NC(=O)N1C(=O)C(C(=O)c2cc(Cl)cs2)c2cc(F)c(Cl)cc21` (stereo not drawn), the AC50 was 90.6 µM (active) in test [1]; 26.4 µM (active) in test [2]; 34.9 µM (active) in test [3]; 27 µM (active) in [10]; 50 µM (active) in [4]; 20.8 µM (active) in test [5]. The AC50 in test [7] is 13.9 µM (active); in test [8] it was 50 µM (active); in [9], 16.1 µM (active).
With `C[C@@H]1C[C@H]2[C@@H]3CCC4=CC(=O)C=C[C@]4(C)[C@@]3(F)[C@@H](O)C[C@]2(C)[C@@]1(O)C(=O)COP(=O)(O)O`, the compound was classed as inactive in [1], in test [2], in [3], in test [4], in test [5] and in test [6]. For the same compound, the compound was called inactive in test [7], in test [8] and in test [9].
Regarding `CCc1nn(C2CCCCC2)c2cc(C3(C#N)CCC(C(=O)O)CC3)ccc12` (stereo not drawn), the AC50 in test [1] was 37.2 µM (active); in [2], 80.1 µM (active); in test [3], 81.6 µM (active); in test [10], 50 µM (active); in [5] it was 12.8 µM (active); in test [7] it was 11.4 µM (active). Also, the AC50 in test [9] was 72.6 µM (active). In addition, the result in [4], in test [6] and in test [8] was inactive.
Consider `CC(O)CO` (stereo not drawn), for which the outcome in test [1], in test [2], in test [3], in test [4], in test [5] and in [6] was inactive. For the same compound, the compound was classed as inactive in test [7], in test [8] and in [9].
For `Oc1cc2ccccc2c2ccccc12`, the AC50 in test [1], in test [5] and in [9] was 50 µM (active) in each case. Also, the outcome in test [2], in [3], in test [4], in test [6], in test [7] and in [8] was inactive.
For `COCC(C)OCC(C)O` (stereo not drawn), the call in test [1], in test [2], in test [3], in test [4], in test [5] and in test [6] was inactive. Also, the outcome in [7], in [8] and in test [9] was inactive.
As to `c1ccc2cc3c(ccc4ccccc43)cc2c1`, the AC50 was 7.72 µM (active) in test [1]; 15 µM (active) in test [2]; 13.4 µM (active) in test [10]; 12.1 µM (active) in [5]; 18.6 µM (active) in [9]. For the same compound, the outcome in test [3], in [4], in test [7] and in [8] was inactive.
As to `CCCCCCCCOC(=O)CCCCCCCCC(=O)OCCCCCCCC`, the compound was called inactive in [1], in test [2], in test [3], in [10], in [4] and in test [5]. Besides, the call in test [6], in [7], in test [8] and in test [9] was inactive.
For `O=[N+]([O-])c1ccc(O)cc1`, the call in test [1], in test [2], in [3], in test [4], in [5] and in [6] was inactive. The compound was classed as inactive in test [7], in test [8] and in [9].
With `NC(=O)N(O)[C@@H]1C=C[C@H](Oc2cccc(Oc3ccc(F)cc3)c2)C1`, the half-maximal activity concentration (AC50) in test [1] was 50 µM (active); in test [2], 68 µM (active); in [3], 64.8 µM (active); in test [10], 72.7 µM (active); in test [4], 85.9 µM (active); in [5], 5.31 µM (active). Besides, the AC50 in test [6] is 74.4 µM (active); in test [9] it was 63.6 µM (active). The result in test [7] and in test [8] was inactive.
